Sampled rows, rich in hits. Any-hit rate of the full collection: about 19%.
TDP1 cell noCPT = qHTS for Inhibitors of human tyrosyl-DNA phosphodiesterase 1 (TDP1): qHTS in cells in absence of CPT. DT40 Tdp1-/- hTDP1 cells, no CPT, ATP luminescence, 48 h. Potency, µM (titrated, usually from 46.2 µM), inactives show at the top dose activity change, negative = growth inhibition, usual class: inhibitors. 420,000 compounds, 15% hits. AID 686978, 2013; note: potency is the fitted concentration of half-maximal effect; nearly all actives have a fitted effect of over 55% in size
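Chicken DT40 Tdp1-/- cells stably complemented with human TDP1 were seeded at 400 cells/well with DMSO in place of 20 nM camptothecin. After compound pinning, cells grew at least 48 hr at 37 °C; viability read by CellTiter-Glo luminescence.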
HT1080NT lethal = kills 2HG-producing HT-1080-NT fibrosarcoma cells; HT-1080-NT fibrosarcoma viability, CellTiter-Glo ATP luminescence, 48 h; Potency, µM (series often up to 46.1 µM), for inactives: top-dose activity, negative = less viability, usual class: cytotoxic; 360,000 compounds, 1.6% hits; AID 686970;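 note: NT is the 2HG producing partner of a matched IDH1 knockdown line; potency is the fitted concentration of half-maximal effect; 0% = DMSO-treated cells and -100% = media-only wells without cells; nearly all actives have a fitted effect of over 55% in size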
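HT-1080-NT; 750 cells/well; 5% FBS RPMI; 48 h compound, 37 degrees C; CellTiter-Glo luminescence; curve fitting and curve-class assignment.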
uPA surface inh = cell surface uPA generation inhibition; cell surface uPA generation assay, qHTS; Potency, µM (top dose mostly 38.3 µM), for inactives: top-dose activity change, negative = inhibition, actives largely listed as inhibitors; 330,000 compounds, 0.31% hits; active = well fitted inhibition curve with a large enough effect; inconclusive = small, poorly fitted or top-dose-only effect; inactive = no such curve, though single readings can be large or run the other way; tested in mouse RAW 264.7 cells; note: potency is the fitted concentration of half-maximal effect; nearly all actives have a fitted effect of over 55% in size
DT40 TDP1 CPT = growth inhibition of DT40 Tdp1-/-;hTDP1 cells with camptothecin (screen for TDP1 inhibitors); Potency, µM (top dose mostly 46.2 µM), for inactives: top-dose activity change, negative = growth inhibition, usual class: inhibitors; chicken DT40 Tdp1-/-;hTDP1 cells + 20 nM CPT, ATP luminescence, 48 h; 420,000 compounds, 12% hits; AID 686979; note: potency is the fitted concentration of half-maximal effect; nearly all actives have a fitted effect of over 55% in size
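Cell growth measured by CellTiter-Glo luminescence after a minimum 48 h, 37 C compound exposure with 20 nM CPT in Tdp1-knockout DT40 cells stably expressing hTDP1, seeded 400/well; qHTS titration format.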
HT1080 IDH1KD tx = kills HT-1080 cells with IDH1 knockdown. HT-1080 IDH1 knockdown viability, ATP luminescence, 48 h. Potency, µM (titrated, usually from 46.1 µM), for inactives: at the top dose activity, negative = toxicity, usual class: cytotoxic. 360,000 compounds, 2% hits. AID 686971;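 note: potency is the fitted concentration of half-maximal effect; 0% = DMSO wells and -100% = cell-free medium wells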
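CellTiter-Glo luminescence after 48 h compound exposure at 37 degrees C of IDH1-knockdown HT-1080 cells in 5% FBS RPMI. %Activity scaled between DMSO wells and cell-free media wells, with curves fitted and assigned curve classes.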
IL1B secr inh = inhibitors of inflammasome signaling (IL-1 beta secretion) | THP-1 LPS/ATP IL-1B secretion, AlphaLISA, 16 h; hits give low values | activity change, % at 57.5 µM | 360,000 compounds, 4.7% hits; in the data active = activity change below about -50%; inconclusive = mostly about -30% to -49%
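THP-1 cells pretreated 1 hr with compounds (up to 57.5 uM final), then stimulated with LPS (250 ng/mL final) plus ATP (1.25 mM final); secreted IL-1B measured by AlphaLISA after 16 hr, decreased signal indicating inhibition.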
* marks the source's active call; other numbers are inactive results; ? = inconclusive; · = no result given. Unless noted, calls come from the whole dose curve; as a rule, active = well fitted curve in the direction sought with a large enough effect; inconclusive = small, poorly fitted or top-dose-only effect, or another doubt; inactive = no such curve, though single readings can be large; an effect the other way counts as inactive or inconclusive. Unless noted, % is set by controls: 0 for no effect and ±100 for the full control effect.

SMILES | TDP1 cell noCPT | HT1080NT lethal | uPA surface inh | DT40 TDP1 CPT | HT1080 IDH1KD tx | IL1B secr inh
CCc1sc(C(=O)Nc2ncccc2C)cc1C | 6% | 3% | -1% | -1% | 4% | -10
N#CC1c2ccccc2C=CN1C(=O)N(c1ccccc1)c1ccccc1 (stereo not drawn) | ? | ? | -9% | ? | ? | -97*
COc1ccc(C2CC(C(F)(F)F)n3nc(C(=O)NCc4c(C)nn(C)c4C)c(Cl)c3N2)cc1 (stereo not drawn) | 5.2µM* | ? | -7% | 1.3µM* | -15% | -11
Cc1ccc(S(=O)(=O)CCC(=O)NCCN2C(=O)S/C(=C/c3ccc(F)cc3)C2=O)cc1 | 18µM* | -12% | -5% | 23µM* | -2% | -62*
O=C(CN1CCN(c2ccc(O)cc2)CC1)Nc1ccccc1C(=O)NCCc1ccccc1 | 26µM* | -3% | ? | ? | 0% | 0
CCOc1ccc(S(=O)(=O)N(C)c2ccc(OCC(=O)Nc3nc4ccccc4s3)cc2)cc1 | 9.2µM* | -11% | -7% | 12µM* | 6.5µM* | 8
CC(/C=C1\SC(=S)N(CCC(=O)Nc2ccc(O)cc2)C1=O)=C\c1ccccc1 | 18µM* | -20% | -6% | 18µM* | ? | -53*
COc1ncc2nc(-c3cn(C)c4ccccc34)c(=O)n(CCc3ccccc3)c2n1 | 7% | · | · | 10% | · | ·
CCCCCC(=O)O[C@]1(C(C)=O)CC[C@H]2[C@@H]3CCC4=CC(=O)CC[C@]4(C)[C@H]3CC[C@@]21C | 18µM* | ? | -23% | 26µM* | ? | 0
COc1ccc(N(C(=O)c2ccccc2C)S(=O)(=O)c2ccc(C)cc2)cc1 | ? | · | · | 12µM* | · | ·
CCOc1ccc(/C(O)=C2\C(=O)C(=O)N(c3ccccn3)C2c2ccccc2F)c(C)c1 (stereo not drawn) | ? | -30% | · | ? | ? | 1
CCOC(=O)C1CCCN(C(=O)c2ccccc2)CC1 (stereo not drawn) | 9% | -1% | · | -5% | 1% | 23
Cc1cc(C(O)c2ncc(-c3ccc(Cl)cc3)[nH]2)ccc1F (stereo not drawn) | ? | ? | · | 18µM* | ? | -13
N#Cc1ccc(-c2ccc(OCC3CNC(=O)O3)cc2)cc1 (stereo not drawn) | 13µM* | -13% | -3% | 8.2µM* | -1% | -17
O=C(/C=C/c1ccco1)Nc1ccc2c(c1)OCCO2 | -17% | 10% | -17% | -16% | 9% | -70*
CS(=O)(=O)CCCCN=C=S | 18µM* | · | · | ? | · | ·
CC1CC(C)(C)CC2(C1)NC(=O)N(CC(=O)Nc1c(F)cccc1F)C2=O (stereo not drawn) | 3% | 10% | 9% | 6% | 6% | -5
CN(CCOc1ccccc1)C(=O)C1CCC(=O)N(CCc2ccc(Cl)cc2)C1 (stereo not drawn) | ? | 2% | 4% | ? | -2% | -13
Cc1ccc(-c2nc(CS(=O)(=O)CC(=O)NCCc3ccccc3)c(C)o2)cc1 | -21% | · | · | -1% | · | ·
CCOc1ccc(C2CC(=O)c3c([nH]c(C(=O)OCCOc4ccccc4)c3C)C2)cc1 (stereo not drawn) | 15µM* | · | · | 13µM* | · | ·
O=C(NC(=S)Nc1cccc(Cl)c1N1CCCCC1)c1ccc2c(c1)OCCO2 | ? | 11% | 2% | 3.3µM* | 4% | -6
COc1nc(C)cc(C)c1S(=O)(=O)c1ccccc1C | 0% | -13% | 1% | -2% | -12% | 42
COc1ccc(-c2noc(CCC(=O)NCC3CCN(Cc4cccc(C)c4)CC3)n2)cc1 | 23µM* | -22% | -2% | ? | -1% | -72*
Cc1ccc(CCNC(=O)c2cc3c(=O)oc4ccccc4c3s2)cc1 | 2% | · | · | -2% | · | ·
COc1cc(C(C)=O)ccc1OCC(=O)Nc1cc(S(=O)(=O)N2CCOCC2)ccc1N1CCCC1 | ? | 0% | 1% | ? | -6% | -14
SMILES | TDP1 cell noCPT | HT1080NT lethal | uPA surface inh | DT40 TDP1 CPT | HT1080 IDH1KD tx | IL1B secr inh
Cc1cccc(CN2Cc3cccc4c3[C@H](C=CC4)CC2=O)c1 | 20µM* | · | · | 16µM* | · | ·
COc1cc2c(NC3CCN(C)CC3)nc(N3CCCN(C)CC3)nc2cc1OCCCC(C)C | 1.1µM* | · | · | 1.1µM* | · | ·
O=C(Nc1cc(S(=O)(=O)N2CCCCC2)ccc1Oc1ccccc1)C1=COCCO1 | ? | 1% | 13% | ? | -1% | -8
O=C(Nc1ccc(-c2csc(Nc3ccccc3)n2)cc1)c1cc([N+](=O)[O-])cc(C(F)(F)F)c1 | 18µM* | 1% | 13% | ? | -16% | 88
CCCCN(CC)C(=O)CSc1nc2n[nH]c(C)c2c(=N)n1-c1cccc(C)c1 | 21µM* | -25% | ? | 7.3µM* | -23% | 19
NC(=O)c1csc(C2OC(CO)C(O)C2O)n1 (stereo not drawn) | 0.026µM* | -9% | · | 0.046µM* | -22% | 94
